Records with an inconclusive call do not appear. The source made the active and inactive calls. Unless noted, calls come from the whole dose curve; as a rule, active = well fitted curve in the direction sought with a large enough effect; inconclusive = small, poorly fitted or top-dose-only effect, or another doubt; inactive = no such curve, though single readings can be large; an effect the other way counts as inactive or inconclusive.
Legend:
[1] = target: Glucocorticoid receptor (Homo sapiens) (UniProt P04150); assay: GR-GFP Redistribution (AID 450;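 active = compounds whose dose series gives a full or clear partial fitted curve of increased nuclear translocation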; note: potency is the fitted concentration of half-maximal effect); details: U2OS GR-GFP nuclear translocation, laser cytometry, 2 h
[2] = target: Glucocorticoid receptor (Homo sapiens) (UniProt P04150); assay: GR-EFC Redistribution (AID 451; calls by dose curve; note: potency is the fitted concentration of half-maximal effect); details: CHO-K1 GR-EFC translocation, beta-gal luminescence, 2 h
In short: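 Translocation of GR-ED fusion to nuclear EA restores b-gal, read by luminescence after 1 h room-temperature detection. Engineered CHO-K1 biosensor cells, 1,000/well, exposed 2 h at 37 C to titrations up to 46 uM final.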

[3] = target: Mitogen-activated protein kinase 10 (Mus musculus) (UniProt Q61831); assay: JNK3 AlphaScreen Assay (AID 530; active = well fitted curve in either direction with a large enough effect, not every such curve was filed as active;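 note: kinase came from lysate of stimulated human HepG2 cells; signal reports phosphorylation of biotinylated GST-cJun 1-79 at Ser73 with 10 µM ATP; % is set by controls: 0 for no effect and ±100 for the full control effect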)
In short: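 Room-temperature AlphaScreen kinase assay; pre-activated HepG2 lysate as JNK3 source, biotin-GST-cJun(1-79) substrate, 10 uM ATP, compound 15 min preincubation.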

[4] = target: 3',5'-cyclic-AMP phosphodiesterase 4B (Homo sapiens) (UniProt Q07343); assay: qHTS Assay for Inhibitors of PDE-IV (AID 607; active = well fitted activation curve with a large enough effect in the main read-out, with a control signal flat, not every such curve was filed as active; note: % of control where 0% means no effect)
In short: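 ACTOne HEK293 cells carry a modified cAMP-gated CNG channel and express endogenous PDE4; plated 1000 cells/well, compounds up to 22.9 uM final. Membrane-potential dye fluorescence (ex 535/em 590) was read; parental cells received 10 uM forskolin + 100 uM RO 20-1724.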

[5] = target: Cytochrome P450 3A4 (Homo sapiens) (UniProt P08684); assay: qHTS Assay for Activators of Cytochrome P450 3A4 (AID 885); note: nearly all actives have a fitted effect of over 65% in size
In short: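 20nM CYP3A4 + 25uM Luciferin-PPXE (=KM), 200mM KPO4; cpd 10 min RT; NADPH regen, 60 min RT; stop w/ detection buffer, 20 min; luminescence. Normalized to 57 uM ketoconazole.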

[6] = target: Ubiquitin carboxyl-terminal hydrolase 1 (Homo sapiens) (UniProt O94782); assay: Inhibitors of USP1/UAF1: Pilot qHTS (AID 504865); note: nearly all actives have a fitted effect of over 35% in size; note: potency is the fitted concentration of half-maximal effect
In short: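 Kinetic fluorescence assay: 1nM USP1/UAF1, 15 min compound preincubation, then 150nM Ub-Rho; 480/540 nm.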

[7] = target: DNA dC->dU-editing enzyme APOBEC-3G (Homo sapiens) (UniProt Q9HC16); assay: qHTS for inhibitors of Vif-A3G interactions: Validation (AID 588379); note: 0% is about no effect
In short: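 HeLa cells stably expressing Vif and A3G-eYFP, 700 cells/well, incubated overnight at 37 deg C, then exposed to compound overnight at 37 deg C. Inhibition of Vif-mediated degradation read as increased yellow fluorescence (Ex 488/Em 500-530) by laser-scanning cytometry.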

[8] = Primary qHTS for small molecule stabilizers of the endoplasmic reticulum resident proteome: Secreted ER Calcium Modulated Protein (SERCaMP) assay (AID 1508630); note: % is set by controls: 0 for no effect and ±100 for the full control effect
In short: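 GLuc-SERCaMP-expressing SH-SY5Y cells, pretreated 16 h with compound, are challenged with thapsigargin to empty ER calcium stores; after 4 h, coelenterazine is added directly to the medium and luminescence is imaged.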

[9] = qHTS Assay for Lipid Storage Modulators (AID 1519; calls by dose curve; for activity change, negative = inhibition: % is set by controls: 0 for no effect and ±100 for the full control effect); details: Drosophila S3 cells, BODIPY lipid droplet/cell ratio, laser cytometry, cells loaded with oleic acid
In short: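 Cells seeded at 5,000 per well were treated with compounds over a concentration series and loaded with oleic acid (400 uM, as added). Lipid droplet fluorescence (488 nm excitation, 500-530 nm channel) was read by laser-scanning cytometry and normalized to 20 uM Triacsin C.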

[10] = target: Cytochrome P450 3A4 (Homo sapiens) (UniProt P08684); assay: qHTS Assay for Inhibitors and Substrates of Cytochrome P450 3A4 (AID 884); note: % is set by controls: 0 for no effect and ±100 for the full control effect; nearly all actives have a fitted effect of over 50% in size
In short: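 20 nM human CYP3A4 with 25 uM Luciferin-PPXE (at KM) in 200 mM KPO4, preincubated 10 min with compound; NADPH regeneration started a 60 min RT reaction. Luciferin detected by luminescence, normalized to 57 uM ketoconazole as full inhibition.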

[11] = NCATS anti-infectives library activity on HEK293 viability as a counter-qHTS vs the C. elegans viability qHTS (AID 1745854);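 note: HEK293 cells exposed to compounds for 24 hr before the viability read; % is set by controls: 0 for no effect and ±100 for the full control effect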
In short: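 Cytotoxicity in human HEK293 cells is measured by ATP-dependent CellTiter-Glo luminescence following a 24 hr incubation with titrated library compounds at 37C. Top final concentration is 41.7 uM.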

[12] = qHTS for Inhibitors of Plasmodium falciparum (DD2) proliferation (AID 504314); note: potency is the fitted concentration of half-maximal effect
In short: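 Erythrocytes infected with P. falciparum (0.3% parasitemia, 2.5% hematocrit final) were incubated with compounds for 72 h at 37C, 5% CO2. Parasite DNA was detected by SYBR Green I fluorescence after saponin/Triton lysis, normalized to artemisinin (0.29 uM) and DMSO controls.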

[13] = qHTS for Inhibitors of Plasmodium falciparum (GB4) proliferation (AID 504315);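 note: 0% = DMSO vehicle and -100% = 0.29 µM artemisinin control; nearly all actives have a fitted effect of over 50% in size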
In short: (§1)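 Erythrocytes infected with P. falciparum line (0.3% parasitemia, 2.5% hematocrit final) incubated with compounds 72 h at 37 °C, 5% CO2; SYBR Green lysis buffer added, fluorescence read next day. Normalized to 0.29 uM artemisinin and DMSO.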

[14] = qHTS for Inhibitors of Plasmodium falciparum (7G8) proliferation (AID 504316);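 note: 0% = DMSO vehicle and -100% = 0.29 µM artemisinin full kill; nearly all actives have a fitted effect of over 65% in size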
In short: as §1

[15] = qHTS for Inhibitors of Plasmodium falciparum (HB3) proliferation (AID 504318);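 note: 0% = DMSO vehicle and -100% = artemisinin control; nearly all actives have a fitted effect of over 60% in size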
In short: as §1

[16] = qHTS for Inhibitors of Plasmodium falciparum (CP250) proliferation (AID 504320);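 note: plate controls were DMSO vehicle for no effect and 0.29 µM artemisinin control for full effect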
In short: as §1

Chain of Glucocorticoid receptor (Homo sapiens) (P04150 whole entry, looked up, the tested form may be a part): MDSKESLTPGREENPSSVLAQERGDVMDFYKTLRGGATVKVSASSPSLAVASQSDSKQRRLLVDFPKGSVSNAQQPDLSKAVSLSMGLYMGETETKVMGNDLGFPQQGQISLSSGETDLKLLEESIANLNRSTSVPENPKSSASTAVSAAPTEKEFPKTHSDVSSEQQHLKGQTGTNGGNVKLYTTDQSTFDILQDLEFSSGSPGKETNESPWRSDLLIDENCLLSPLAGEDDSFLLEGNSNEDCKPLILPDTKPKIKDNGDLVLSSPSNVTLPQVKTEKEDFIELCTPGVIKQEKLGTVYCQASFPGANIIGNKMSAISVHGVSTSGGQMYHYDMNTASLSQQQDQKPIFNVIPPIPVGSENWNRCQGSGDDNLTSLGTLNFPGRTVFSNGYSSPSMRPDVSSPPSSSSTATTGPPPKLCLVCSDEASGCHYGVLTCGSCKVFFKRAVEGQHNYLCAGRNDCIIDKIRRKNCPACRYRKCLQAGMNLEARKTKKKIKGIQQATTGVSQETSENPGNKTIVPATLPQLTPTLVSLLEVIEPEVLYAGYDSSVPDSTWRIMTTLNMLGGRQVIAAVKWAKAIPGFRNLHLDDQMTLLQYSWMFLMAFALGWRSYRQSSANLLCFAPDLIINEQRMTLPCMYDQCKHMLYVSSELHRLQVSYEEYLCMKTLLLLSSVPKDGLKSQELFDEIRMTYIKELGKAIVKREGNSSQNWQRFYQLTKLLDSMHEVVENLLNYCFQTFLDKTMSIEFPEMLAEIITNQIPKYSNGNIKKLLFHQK
Chain of Cytochrome P450 3A4 (Homo sapiens) (P08684 whole entry, looked up): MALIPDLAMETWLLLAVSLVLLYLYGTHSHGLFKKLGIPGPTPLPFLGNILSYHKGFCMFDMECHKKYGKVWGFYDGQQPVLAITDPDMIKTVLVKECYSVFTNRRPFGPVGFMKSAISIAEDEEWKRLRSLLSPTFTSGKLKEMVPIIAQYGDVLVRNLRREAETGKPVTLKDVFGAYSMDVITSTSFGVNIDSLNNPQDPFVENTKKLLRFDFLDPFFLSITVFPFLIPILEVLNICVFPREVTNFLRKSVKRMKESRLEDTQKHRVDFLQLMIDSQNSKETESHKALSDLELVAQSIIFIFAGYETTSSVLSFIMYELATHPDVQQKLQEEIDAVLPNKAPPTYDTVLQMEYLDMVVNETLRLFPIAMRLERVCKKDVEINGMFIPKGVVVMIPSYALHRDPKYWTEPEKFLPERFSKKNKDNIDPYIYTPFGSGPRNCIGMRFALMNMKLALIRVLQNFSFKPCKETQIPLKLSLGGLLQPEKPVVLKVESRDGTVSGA
Chain of DNA dC->dU-editing enzyme APOBEC-3G (Homo sapiens) (Q9HC16 whole entry, looked up): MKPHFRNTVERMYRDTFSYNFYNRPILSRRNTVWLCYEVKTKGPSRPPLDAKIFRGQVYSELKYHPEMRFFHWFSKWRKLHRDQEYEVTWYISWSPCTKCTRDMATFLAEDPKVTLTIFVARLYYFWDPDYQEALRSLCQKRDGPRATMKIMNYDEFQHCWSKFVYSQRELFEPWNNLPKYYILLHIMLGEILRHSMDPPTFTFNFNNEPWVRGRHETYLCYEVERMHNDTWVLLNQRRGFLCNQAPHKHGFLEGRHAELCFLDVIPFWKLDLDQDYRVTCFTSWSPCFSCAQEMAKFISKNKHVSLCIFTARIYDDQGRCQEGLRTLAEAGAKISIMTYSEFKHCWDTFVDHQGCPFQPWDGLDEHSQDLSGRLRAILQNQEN
Chain of 3',5'-cyclic-AMP phosphodiesterase 4B (Homo sapiens) (Q07343 whole entry, looked up): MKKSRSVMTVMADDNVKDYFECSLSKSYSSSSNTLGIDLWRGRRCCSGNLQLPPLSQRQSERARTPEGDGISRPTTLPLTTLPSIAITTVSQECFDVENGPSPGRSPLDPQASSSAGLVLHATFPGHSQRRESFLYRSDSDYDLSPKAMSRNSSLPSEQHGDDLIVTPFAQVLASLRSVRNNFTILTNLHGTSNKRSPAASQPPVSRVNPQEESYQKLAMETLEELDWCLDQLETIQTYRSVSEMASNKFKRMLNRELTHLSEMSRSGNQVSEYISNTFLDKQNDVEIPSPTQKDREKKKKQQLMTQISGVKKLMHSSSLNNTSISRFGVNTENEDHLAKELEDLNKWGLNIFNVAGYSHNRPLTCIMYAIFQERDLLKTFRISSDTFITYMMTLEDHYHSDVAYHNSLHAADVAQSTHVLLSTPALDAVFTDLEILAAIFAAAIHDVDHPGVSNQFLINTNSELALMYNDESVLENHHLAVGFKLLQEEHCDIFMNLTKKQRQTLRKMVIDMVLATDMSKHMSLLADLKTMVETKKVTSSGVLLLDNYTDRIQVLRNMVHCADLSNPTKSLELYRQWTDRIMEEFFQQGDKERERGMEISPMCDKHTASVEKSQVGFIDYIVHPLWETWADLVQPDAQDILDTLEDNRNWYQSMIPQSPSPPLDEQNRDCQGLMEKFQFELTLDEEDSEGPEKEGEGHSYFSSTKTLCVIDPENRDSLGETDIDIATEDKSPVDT
Chain of Ubiquitin carboxyl-terminal hydrolase 1 (Homo sapiens) (O94782 whole entry, looked up): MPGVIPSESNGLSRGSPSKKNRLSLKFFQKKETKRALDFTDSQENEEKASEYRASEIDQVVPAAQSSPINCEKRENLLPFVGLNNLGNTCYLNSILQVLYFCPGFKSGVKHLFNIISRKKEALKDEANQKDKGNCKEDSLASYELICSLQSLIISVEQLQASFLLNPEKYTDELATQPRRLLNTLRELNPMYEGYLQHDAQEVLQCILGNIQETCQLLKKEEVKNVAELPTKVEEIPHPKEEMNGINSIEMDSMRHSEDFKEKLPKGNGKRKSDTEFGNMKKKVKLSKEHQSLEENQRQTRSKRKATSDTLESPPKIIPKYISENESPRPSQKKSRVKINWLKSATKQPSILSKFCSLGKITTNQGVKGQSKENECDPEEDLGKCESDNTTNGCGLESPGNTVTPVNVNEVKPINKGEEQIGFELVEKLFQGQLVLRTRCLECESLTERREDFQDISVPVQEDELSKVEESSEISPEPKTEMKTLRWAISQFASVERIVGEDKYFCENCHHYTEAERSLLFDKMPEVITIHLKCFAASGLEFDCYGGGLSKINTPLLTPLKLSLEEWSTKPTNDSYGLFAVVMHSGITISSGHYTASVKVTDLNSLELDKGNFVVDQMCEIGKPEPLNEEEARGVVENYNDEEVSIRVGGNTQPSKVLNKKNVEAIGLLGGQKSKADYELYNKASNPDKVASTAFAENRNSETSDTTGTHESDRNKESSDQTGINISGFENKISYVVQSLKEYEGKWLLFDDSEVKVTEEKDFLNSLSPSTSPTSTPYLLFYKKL

C[C@@H]1c2ccccc2CN1CC1=NCCN1
active: Potency [6] 50.1 µM
inactive: Potency [1] > 46 µM | Potency [2] > 46 µM | Potency [3] | Potency [4] | Potency [5] | Potency [7] | Potency [8]

C[C@H](NC[C@H](O)CP(=O)(O)CC1CCCCC1)c1ccc(Cl)c(Cl)c1
17.2%: max response ([9]; measured here: lipid channel max response)
9.04%: max response ([9]; measured here: cell count channel max response)
inactive: Potency [1] > 46 µM | Potency [2] > 46 µM | Potency [3] | Potency [4] | Potency [5] | activity change, negative = inhibition ([9]; at 57.5 µM (top of the series)) 4.93% | Potency [6] | Potency [7] | Potency [8]

O=c1[nH]cnc2ccccc12
inactive: Potency [10] | outcome [11]

COC(=O)C1=C(C(=O)OC)[C@@H]2N(C)c3ccccc3[C@@]23C[C@@H](C(=O)OC)N(C(=O)NCCBr)C3=N1
inactive: Potency [12] | Potency [13] | Potency [14] | Potency [15]

COC(=O)C1=C(C)N(Cc2ccccc2)C(=NCc2cc(OC)c(OC)c(OC)c2)NC1c1cccc(F)c1 (stereo unspecified)
active: Potency [12] 1.19 µM

CCN1C(=S)NC(c2cccc(F)c2)C(C(=O)OC)=C1C (stereo unspecified)
inactive: Potency [12] | Potency [13] | Potency [14] | Potency [15] | Potency [16]

Source: PubChem BioAssay (NCATS)
